Values without a mark were called inactive. How the calls were made is not given here.

Pantothenate synthetase (Mycobacterium tuberculosis (strain ATCC 25618 / H37Rv)), sequence (P9WIL5 whole entry, looked up): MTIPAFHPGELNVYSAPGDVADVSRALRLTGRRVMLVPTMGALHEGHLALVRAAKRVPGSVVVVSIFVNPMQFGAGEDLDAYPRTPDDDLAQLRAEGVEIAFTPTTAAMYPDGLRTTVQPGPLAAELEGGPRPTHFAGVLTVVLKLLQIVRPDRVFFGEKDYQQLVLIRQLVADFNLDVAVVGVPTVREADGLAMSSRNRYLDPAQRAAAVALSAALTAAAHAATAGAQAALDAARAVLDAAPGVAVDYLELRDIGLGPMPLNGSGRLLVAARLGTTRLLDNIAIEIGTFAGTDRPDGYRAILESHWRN

The assay has as its target Pantothenate synthetase (Mycobacterium tuberculosis (strain ATCC 25618 / H37Rv)) (UniProt P9WIL5). Put plainly: Coupled enzyme confirmation of inhibitors against recombinant Mtb PanC (AID 375).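 Further: 0% = full reaction with vehicle and 100% = no enzyme background.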 Conditions: coupled enzyme assay; at 10 µM, active compounds read high.
What is called inhibition is the relative decrease from the control value, in per cent. Take `Cn1c(SCC(=O)Nc2ccc3c(c2)OCO3)nnc1-c1cnccn1`: the inhibition was 1%. The value for `Cc1ccc2nc(/C(C#N)=N/O)[nH]c2c1` was 10%; that for `COc1cccc(Nc2c(F)c(F)c(F)c(F)c2C(=O)O)c1` was 7%; that for `C1=C(CCNc2ncnc3c2cnn3-c2ccccc2)CCCC1` was 6%.

As for `C(=N\n1cnnc1)/c1cccc(OCCOc2ccccc2)c1`, the inhibition is 0%. As to `Cc1cccc(N(CC(=O)Nc2ccc(CC#N)cc2)S(C)(=O)=O)c1`, the inhibition is 2%.

Regarding `COCCNC(=O)CCCCCN1C(=O)CCC1=O`, the inhibition is 7%. The same measure for `COc1ccccc1S(=O)(=O)Cc1ccc(C(=O)N2CCN(c3ccc(C)cc3)C(C)C2)o1` (stereo not given): 13%. The value for `Cc1nc2ccccn2c(=O)c1CCN1CCC(C(=O)c2ccc(F)cc2)CC1` was 0%.

Consider `CCN(CC)C(=O)COC(=O)c1ccc(O)cc1`, for which the inhibition is 0%. The same measure for `CCOC(=O)c1cnc(SC2CC(=O)N(c3ccc(OC)c(OC)c3)C2=O)nc1N` (stereo not given): 0%; for `CCOC(=O)c1sc(NC(=O)CSc2ncn(-c3ccccc3)n2)nc1C`: 3%; for `CN(C)S(=O)(=O)N1CCN(S(=O)(=O)c2ccc(F)cc2)CC1`: 0%. As for `Cc1ccc(C)c(Cn2c(=O)n(CCC(=O)NCc3ccco3)c(=O)c3sccc32)c1`, the inhibition was 9%. The value for `O=C(CSc1nnc2scc(-c3ccccc3)n12)Nc1nsc(-c2ccccc2)n1` was 1%; that for `CCOC(=O)C1CCCN(C(=O)c2ccc(CS(=O)(=O)c3ccc(Br)cc3)o2)C1` (stereo not given) was 4%.

Consider `CCS(=O)(=O)N1CCC(C(=O)NC2CCCCC2)CC1`, for which the inhibition is 0%.

For the compound `CCc1cc2c(=O)c(-c3nc4ccccc4[nH]3)coc2c(CN2CCC(C)CC2)c1O`, the inhibition is 4%. With `Cc1nnc(NC(=O)CCC(=O)N2CCC(C)CC2)s1`, the inhibition is 0%. `Cc1c(NC(=O)C(C)Oc2ncnc3ccccc23)c(=O)n(-c2ccccc2)n1C` (stereo not given): the inhibition was 0%. For `CC(C)Cn1c(N)c(C(=O)COC(=O)c2ccc3c(c2)OCCO3)c(=O)n(C)c1=O`, the inhibition is 0%.

Consider `O=C1c2ccccc2C(Nc2ccc3c(c2)OCCO3)N1Cc1ccc2c(c1)OCO2` (stereo not given), for which the inhibition was 1%. Turning to `CN1CCN(C2=C(Cl)C(=O)N(c3cccc(Cl)c3)C2=O)CC1`, the inhibition was 3%. Turning to `Cc1ccc(-c2nnn(CC(=O)NC3CC4CCC3C4)n2)cc1` (stereo not given), the inhibition was 4%. As to `Cc1ccc(-c2nnn(CC(=O)N(Cc3ccco3)C(C(=O)NC(C)(C)C)c3cccs3)n2)o1` (stereo not given), the inhibition is 0%. Consider `CCCCOc1cc(=O)[nH]c(=O)[nH]1`, for which the inhibition was 4%.

Consider `CCN(CC)C(=O)CSc1nc2ccccc2c(=O)n1CCC(=O)NCc1ccc(F)cc1`, for which the inhibition was 0%.

As to `O=C(NCCc1ccccn1)c1ccc(COc2ccccc2)o1`, the inhibition was 0%. The value for `CC(C)(C)c1cc(C(=S)N2CCN(CCO)CC2)cc(C(C)(C)C)c1O` was 5%; that for `Cc1noc(NS(=O)(=O)c2ccc(N)cc2)c1C` was 0%; that for `COc1ccc(CC(=O)OCC(=O)NC(=O)NC2CCCCC2)cc1` was 7%. The value for `CCCCc1nc2n[nH]c(N)c2c2c1CCCC2` was 0%. For the compound `O=C(O)c1cc(=O)c2c(OCC(O)COc3cccc4oc(C(=O)O)cc(=O)c34)cccc2o1`, the inhibition was 1%.

`Cc1cc(NC(=O)C2=C(O)c3ccccc3S(=O)(=O)N2C)no1`: the inhibition is 0%. Take `COc1ccc(OC)c(C(=O)COC(=O)c2cc(C)oc2C)c1`: the inhibition is 11%. The same measure for `CN1CCCN(C(=O)c2cc(=O)[nH]c3ccccc23)c2nc3ccccc3nc21`: 0%; for `CN(C)CCN1C(=O)c2oc3ccc(Cl)cc3c(=O)c2C1c1cccc(Br)c1` (stereo not given): 0%.

Regarding `COc1cccc(C(=O)CSc2nnc(COc3cccc4cccnc34)o2)c1`, the inhibition was 0%. The same measure for `O=C(NCC(c1cccnc1)N1CCN(c2ccccc2)CC1)c1ccc2c(c1)OCO2` (stereo not given): 0%.

For the compound `CC(=O)c1c(C)nc(C)nc1NC(=O)Cc1ccccc1`, the inhibition is 0%.

The record behind these values is PubChem BioAssay.
